L major viab – Leishmania major promastigote growth inhibition, primary screen; actives 9% (n = 200,000); Leishmania major promastigotes, resazurin fluorescence viability; inhibition, % at 10 µM; in the data active means inhibition above about 50%;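 further: promastigotes grown with compound for 44 hours at 28 °C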
m-calpain inh – inhibitors of pig calpain II, primary screen, biochemical, fluorogenic peptide substrate, 1536-well. purified calpain II, 30 min. actives 0.37% (n = 220,000). AID 1236, 2008. inhibition, % at 16 µM;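 active means inhibition above about 50%, limit read from the data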
WT yeast gro inh – growth inhibition of WT strain, primary screen, mitochondrial fusion inhibitor project, WT and mutant strains, chemical genetic | mitochondrial fusion phenotypic screen | inhibition, % at 10 µM | actives 2.1% (n = 190,000) | AID 1362, 2008; in the data active means inhibition above about 58%; tested in S. cerevisiae
Cl transport mod – KCC2 cotransporter modulators, thallium flux, primary screen, cell-based, HEK293 KCC2, FluoZin-2 fluorescence, MLSMR. AID 1456, 2008. actives 2.2% (n = 190,000). Solute carrier family 12 member 5 (Homo sapiens), Q9H2X9. KCC2 cells, thallium flux FluoZin-2 fluorescence. B-score of Tl+ flux slope (higher = more flux/activation; lower = inhibition) at 10 µM;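 active means thallium flux slope and its plate-corrected score both differing from the plate sample mean at a set confidence after two filtering rounds, in either direction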;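 further: slope of fluorescence scaled to starting intensity during 10 to 20 s after thallium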
ROMK mod – ROMK potassium channel modulators, primary screen, cell-based, thallium flux, MLSMR library | B-score at 10 µM | AID 1918, 2009 | ATP-sensitive inward rectifier potassium channel 1 (Homo sapiens), P48048 | Tet-inducible ROMK, thallium flux fluorescence; actives lie on both sides | actives 2% (n = 130,000);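 active means signal ratio slope over the read window, or its plate-corrected B-score, at least 3 SD from the plate mean, either direction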;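 further: B-score of the F/F0 ratio slope over 7 to 12 s after thallium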
Lmaj promast 1uM – Leishmania major promastigote growth inhibition, confirmation, 1 µM repeat of primary hits | inhibition, % at 1 µM | AID 1258, 2008 | actives 13% (n = 1,100) | L. major promastigote growth, resazurin fluorescence, 48 h | shares compounds with L major viab;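 active means inhibition above about 50% in both repeat tests, limit read from the data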
Numbers stand for hits; - = inactive; . = no result given. Hits are enriched below; roughly 12% of the tested compounds scored in any of these assays.

SMILES	L major viab	m-calpain inh	WT yeast gro inh	Cl transport mod	ROMK mod	Lmaj promast 1uM
CCOC(=O)c1ccccc1NS(=O)(=O)c1ccccc1	-	-	-	-	.	.
O=c1c(Cc2c(F)cccc2Cl)c(O)ccn1CCCn1ccnc1	-	-	-	-	-	.
COc1ccccc1NC(=O)NCC(=O)Nc1c(C)cccc1C	-	-	-	-	-	.
CCOC(=O)C1CCN(C(=S)Nc2cc(OC)c(OC)cc2C(=O)OC)CC1	61	-	-	-	-	-
COC(=O)c1ccc(C(=O)OC)c(NC(=S)N2CCN(c3ccccc3)CC2)c1	-	-	-	.	-	.
O=C(/C=C/c1cccs1)Nc1nc(-c2ccccc2)cs1	-	-	-	.	.	.
O=C(NCc1ccco1)c1ccc2c(c1)N(Cc1ccc(Cl)cc1)CCS2	.	-	.	-	.	.
CC(C)CN(C(=O)c1ccc(=O)n(C)n1)c1nc2ccccc2s1	57	-	-	.	.	-
COc1ccc(CNC(=O)C(=O)NCc2cccnc2)cc1	-	-	-	-	-	.
CC(=O)C1=NN(c2ccccc2)C(c2ccc3c(c2)OCO3)N1c1ccccc1 (configuration not stated)	-	-	-	-	-	.
CN(C)CCNc1ncnc2c1sc1nc(N3CCCC3)c3c(c12)CC(C)(C)OC3	.	-	.	-	-	.
CN1CCN(c2nc(N3CCN(c4ccccc4)CC3)ncc2F)CC1	65	-	-	-	-	-
COc1ccc(S(=O)(=O)N2CCCC(C(=O)NCc3ccccn3)C2)cc1 (configuration not stated)	-	-	-	.	.	.
CCSC1=N/C(=C\c2cccc(F)c2)C(=O)S1	59.6	-	-	-	.	-
Cc1ccc(OC(C)c2nnc(N)s2)cc1Cl (configuration not stated)	100	-	-	-	-	-
CCc1ccccc1Nc1nc2ccccc2n1C	57	-	-	-	-	-
CC(C)(C)c1cc(C(C)(C)C)cc(S(=O)(=O)CCc2ccccn2)c1	60.0	-	-	-	.	-
Cc1onc(-c2ccccc2Cl)c1-c1nc(-c2ccccn2)no1	74.5	-	-	-	-	-
CCOC(=O)C1(N(CC)CC)Sc2cc(C)ccc2NC1=O (configuration not stated)	94	-	-	-	-	-
CCN(CC(=O)NC1CCCC1)S(=O)(=O)c1ccc(C)cc1	-	-	-	-	.	.
O=C(CN(Cc1ccc2c(c1)OCO2)C(=O)CNS(=O)(=O)c1ccccc1)NCc1ccco1	-	-	-	-	.	.
COc1ccc(C2SCC(=O)N2c2nnc(C34CC5CC(CC(C5)C3)C4)s2)cc1 (configuration not stated)	98	-	-	-	-	-
Cc1cc(C(=O)Nc2ccccc2C(=O)N2CCCCC2)ccc1[N+](=O)[O-]	-	-	-	-	-	.
CC(C)NS(=O)(=O)c1ccc(CCC(=O)N2CCCCC2)cc1	-	-	-	-	-	.
CC(C)(C)c1ccc(C(=O)NCCCN2CCN(CCCNC(=O)c3ccc(C(C)(C)C)cc3)CC2)cc1	100	-	-	-	-	-
SMILES	L major viab	m-calpain inh	WT yeast gro inh	Cl transport mod	ROMK mod	Lmaj promast 1uM
c1ccc2c(-c3c[nH]c4ccccc34)c3ccccc3nc2c1	55	-	79	-	.	-
CC(C)C(O)(C#CCN1CCCCC1)c1ccccc1 (configuration not stated)	93	-	-	-	-	-
Cc1ccc(NC(=O)NC(=O)N(C(C)C)S(C)(=O)=O)nc1	77	-	-	-	.	-
Cc1ccc(NCc2ccccc2O)c(C)c1	-	-	-	-	-	.
COC(=O)c1cccc2c1-c1ccccc1/C2=N/O	70.1	-	-	-	-	-
Cn1nc(-c2ccc(Cl)cc2)nc2c(=O)n(C)c(=O)nc1-2	50.3	54.9	-	-	.	80.6
Cc1ccc(-c2cn(-c3ccccc3)c3[n+]2CCCS3)cc1	100	-	-	-	-	-
CN(C)S(=O)(=O)c1cc(NC(=O)COC(=O)Cc2cccc3ccccc23)ccc1Cl	-	-	-	-	.	.
O=c1cc(N2CCCCC2)nc2n1CCCS2	71	-	-	.	-	-
Cc1nn(-c2ccccc2)c2c1C(c1ccc([N+](=O)[O-])cc1)N1C(=N2)C(=O)Nc2ccccc21 (configuration not stated)	-	-	-	-	.	.
CCN(CC)C(=O)n1cnc(-c2ccccc2)c1-c1ccccc1	69	-	-	-	.	-
CN(C(=O)COC(=O)/C=C/c1ccc2ccccc2n1)C1CCS(=O)(=O)C1 (configuration not stated)	-	-	-	-	-	.
